Assay results from PubChem BioAssay (NCI).
The panel holds about 83,000 compounds, 20% with a hit somewhere; the sample as a whole holds those more often.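 48-hour exposure, single concentration, 96-well plates; percent growth endpoint where 0 means no net growth. Active: below 10.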 The source made the active and inactive calls.

How the values were obtained:
Assay in all cases: NCI-60 one-dose screen, 48 h (100 = growth as untreated, 0 = no growth, -100 = all killed)
Conditions in all cases: 10 µM unless noted
HT29 colon = system: HT29 colon
SNB-75 CNS = system: SNB-75 CNS
SNB-19 CNS = system: SNB-19 CNS
U251 CNS = system: U251 CNS
PC-3 prostate = system: PC-3 prostate
SK-MEL-5 melanoma = system: SK-MEL-5 melanoma
UACC-62 melanoma = system: UACC-62 melanoma
LOX IMVI melanoma = system: LOX IMVI melanoma
SK-MEL-28 melanoma = system: SK-MEL-28 melanoma

Measured: growth

[N-]=[N+]=NCc1ncc(-c2ccc(C(F)(F)F)cc2)c(NC2CCCCCC2)n1
inactive: HT29 colon 69.8% [50 µM] | SNB-75 CNS 65.8% [50 µM] | SNB-19 CNS 85.2% [50 µM] | U251 CNS 73% [50 µM] | PC-3 prostate 35.6% [50 µM] | SK-MEL-5 melanoma 84.2% [50 µM] | UACC-62 melanoma 79.2% [50 µM] | LOX IMVI melanoma 82.2% [50 µM] | SK-MEL-28 melanoma 98.1% [50 µM]

CCCCCCCCCCNCCSS(=O)(=O)O
active: UACC-62 melanoma 4.6%
inactive: SNB-75 CNS 96.1% | SNB-19 CNS 65.9% | U251 CNS 15% | PC-3 prostate 88.7% | SK-MEL-5 melanoma 39.8% | LOX IMVI melanoma 20.9% | SK-MEL-28 melanoma 51.5%

COc1ccc(NC(=O)c2ccc(-c3ccccc3)cc2)c(C(N)=O)c1
inactive: HT29 colon 99.9% | SNB-75 CNS 112% | SNB-19 CNS 94.2% | U251 CNS 98.4% | PC-3 prostate 93.1% | SK-MEL-5 melanoma 101% | UACC-62 melanoma 91.5% | LOX IMVI melanoma 96.6% | SK-MEL-28 melanoma 108%

Cc1ccc(C(=O)Cc2ccccc2)c(O)c1
inactive: HT29 colon 110% | SNB-75 CNS 97.8% | SNB-19 CNS 95.4% | U251 CNS 98.9% | PC-3 prostate 99.8% | SK-MEL-5 melanoma 108% | UACC-62 melanoma 90.4% | LOX IMVI melanoma 98% | SK-MEL-28 melanoma 117%

CCN(CC)CCCCCCCNc1c2ccc(Cl)cc2nc2ccc(OC)cc12
active: SNB-19 CNS -10.1% | U251 CNS -70.2% | PC-3 prostate -56.1% | SK-MEL-5 melanoma -100% | UACC-62 melanoma -55% | LOX IMVI melanoma -7.86% | SK-MEL-28 melanoma -77.4%

C[C@H]1c2cccc(O)c2C(O)=C2C(=O)[C@]3(O)C(O)=C(C(N)=O)C(=O)[C@@H](N(C)C)[C@@H]3[C@@H](O)[C@@H]21
active: SK-MEL-5 melanoma 9.29%
inactive: HT29 colon 39.6% | SNB-75 CNS 47.3% | SNB-19 CNS 69.9% | U251 CNS 33.1% | PC-3 prostate 42.3% | UACC-62 melanoma 34.1% | LOX IMVI melanoma 31.5% | SK-MEL-28 melanoma 65.4%

COc1ccc(-c2cnc(SCC(=O)Nc3ccc(-c4nc5ccccc5s4)cc3)n2-c2ccc(OC)cc2)cc1
inactive: HT29 colon 92.7% | SNB-75 CNS 93.5% | SNB-19 CNS 98.8% | U251 CNS 109% | PC-3 prostate 97% | SK-MEL-5 melanoma 99.4% | UACC-62 melanoma 93.2% | LOX IMVI melanoma 95.2% | SK-MEL-28 melanoma 120%

Nc1ccccc1C#Cc1ccccc1C#Cc1ccc(OCCCCCCOc2ccc(C#Cc3ccccc3C#Cc3ccccc3N)cc2)cc1
inactive: HT29 colon 108% | SNB-75 CNS 105% | SNB-19 CNS 112% | U251 CNS 100% | PC-3 prostate 97% | UACC-62 melanoma 96.6% | LOX IMVI melanoma 103% | SK-MEL-28 melanoma 109%

COc1cccc2c1C(=O)c1c(O)c3c(c(O)c1C2=O)C[C@@](O)(C(C)=O)C[C@@H]3O[C@H]1C[C@H](N)[C@H](O)[C@H](C)O1
active: HT29 colon -13.5% | SNB-75 CNS -91.4% | SNB-19 CNS 2.11% | U251 CNS 0.281% | PC-3 prostate -26.3% | SK-MEL-5 melanoma -100% | UACC-62 melanoma -65.8% | LOX IMVI melanoma -35% | SK-MEL-28 melanoma -44.5%

FCc1ncc(-c2ccc(C(F)(F)F)cc2)c(NC2CCCCCC2)n1
inactive: SNB-75 CNS 28.6% [100 µM] | SNB-19 CNS 32.6% [100 µM] | SK-MEL-28 melanoma 33.6% [100 µM]
active: HT29 colon -33.6% [100 µM] | U251 CNS -29.7% [100 µM] | PC-3 prostate 7.27% [100 µM] | UACC-62 melanoma 3.7% [100 µM] | LOX IMVI melanoma -52.6% [100 µM]

COc1ccc(Cl)cc1Nc1nc(C(F)(F)F)ccc1C(=O)N/N=C/c1c(Cl)cccc1Cl
inactive: HT29 colon 52.1% | SNB-75 CNS 63.5% | SNB-19 CNS 55.5% | U251 CNS 29.1% | PC-3 prostate 48.5% | SK-MEL-5 melanoma 13.4% | UACC-62 melanoma 52.9% | LOX IMVI melanoma 32.3% | SK-MEL-28 melanoma 62.2%

CC(=O)c1nn(-c2ccccc2)c(=Nc2ccccc2)cc1C
inactive: HT29 colon 95.5% | SNB-75 CNS 76.2% | SNB-19 CNS 92.4% | PC-3 prostate 80.3% | SK-MEL-5 melanoma 98.9% | UACC-62 melanoma 94.8% | LOX IMVI melanoma 98.4% | SK-MEL-28 melanoma 109%

N#CC1c2ccccc2C=CN1C(=O)N(c1ccccc1)c1ccccc1 (stereo not given)
inactive: SNB-75 CNS 68.6% | SNB-19 CNS 98.5% | U251 CNS 57.4% | PC-3 prostate 60% | UACC-62 melanoma 61.2% | LOX IMVI melanoma 35.6% | SK-MEL-28 melanoma 67%

CC(C)Sc1nc(-c2ccc(Br)cc2)c(C#N)c(N2CCCCC2)n1
inactive: HT29 colon 94.5% | SNB-75 CNS 99.4% | SNB-19 CNS 105% | PC-3 prostate 97.5% | SK-MEL-5 melanoma 101% | UACC-62 melanoma 82.6% | LOX IMVI melanoma 108% | SK-MEL-28 melanoma 105%

O=C(COc1cccc(/C=C2\Oc3ccc4ccccc4c3C2=O)c1)c1ccc([N+](=O)[O-])cc1
inactive: HT29 colon 96.5% | SNB-75 CNS 81.4% | SNB-19 CNS 100% | U251 CNS 94.5% | PC-3 prostate 75.6% | SK-MEL-5 melanoma 87.2% | UACC-62 melanoma 81.1% | SK-MEL-28 melanoma 124%
active: LOX IMVI melanoma -30.3%

C[C@H]1O[C@@H](O[C@H]2[C@@H](O)C[C@H](O[C@H]3[C@@H](O)C[C@H](O[C@H]4CC[C@]5(C)C6C[C@@H](O)[C@]7(C)[C@@H](C8=CC(=O)OC8)CC[C@]7(O)C6CC[C@@H]5C4)O[C@@H]3C)O[C@@H]2C)C[C@H](O)[C@@H]1O (stereo not given in full)
active: HT29 colon -84.5% | SNB-75 CNS -75.6% | SNB-19 CNS -100% | U251 CNS -100% | PC-3 prostate -21.3% | SK-MEL-5 melanoma -100% | UACC-62 melanoma -98.8% | LOX IMVI melanoma -98.1% | SK-MEL-28 melanoma -56.3%
